12-LOX inh = Primary qHTS assay for inhibitors of human arachidonate 12S-lipoxygenase (ALOX12): Round 2; purified 12hLO, xylenol orange hydroperoxide absorbance; Polyunsaturated fatty acid lipoxygenase ALOX12 (Homo sapiens), P18054; Potency, µM (doses to about 108 µM), most hits filed as inhibitors; 580,000 tested, 1.1% active
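Purified human 12hLO at 150 nM in 25 mM Hepes, 0.01% Triton X-100, pH 7.0, preincubated 15 min at room temperature with compound. Reaction started with 40 uM arachidonic acid, 30 min at room temperature. Hydroperoxide measured by Fe-xylenol orange, 573/405 nm absorbance ratio.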
PINK1 modulator = A Quantitative High throughput Screen to Identify Chemical Modulators of PINK1 Expression; PINK1 immunofluorescence, high-content cytometry, 24 h; Potency, µM (highest dose often 76.6 µM), most hits filed as activators; 410,000 tested, 0.2% active; active = well fitted activation curve with a large enough effect; inconclusive = small, poorly fitted or top-dose-only effect; cell line not stated here; also: nearly all actives have a fitted effect of over 65% in size
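Fluorescence from anti-PINK1 antibody, together with nuclear and cell stains, was scanned on a laser-scanning cytometer. Before staining, stable-line cells were incubated 24 hours with compounds at 5 concentrations; primary antibody 12 h at 10 degrees C.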
ASM inhibitor = Inhibitors of Secretory Acid Sphingomyelinase (S-ASM): qHTS | AID 504937, 2011 | 340,000 tested, 0.006% active | Potency, µM (doses to about 57.5 µM), actives largely listed as inhibitors | Sphingomyelin phosphodiesterase (Homo sapiens), P17405 | placental ASM, HMU-PC fluorogenic substrate, 60 min
Target sequence (P17405 47-631 limits assumed): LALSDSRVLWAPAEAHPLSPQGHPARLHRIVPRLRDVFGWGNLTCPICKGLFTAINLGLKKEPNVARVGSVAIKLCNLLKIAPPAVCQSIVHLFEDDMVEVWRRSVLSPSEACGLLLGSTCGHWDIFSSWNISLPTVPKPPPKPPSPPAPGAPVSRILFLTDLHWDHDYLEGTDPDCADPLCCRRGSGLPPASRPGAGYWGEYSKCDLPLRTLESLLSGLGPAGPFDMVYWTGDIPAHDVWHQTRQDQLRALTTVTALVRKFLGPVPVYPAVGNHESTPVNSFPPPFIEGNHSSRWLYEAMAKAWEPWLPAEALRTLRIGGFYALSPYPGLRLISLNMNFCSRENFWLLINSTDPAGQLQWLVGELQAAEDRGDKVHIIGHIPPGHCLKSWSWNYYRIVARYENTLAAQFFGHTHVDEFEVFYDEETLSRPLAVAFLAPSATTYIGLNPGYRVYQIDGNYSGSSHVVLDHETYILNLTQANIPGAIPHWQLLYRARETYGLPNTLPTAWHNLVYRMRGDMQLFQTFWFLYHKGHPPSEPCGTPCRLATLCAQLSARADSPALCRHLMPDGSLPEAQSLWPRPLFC
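Fluorescence read-out (Ex 386 nm, Em 447 nm) after stopping the reaction at pH 10. Enzyme: ASM from human placenta; substrate HMU-PC0, 9 uM final; 60 min, 37 °C. Compound preincubation 10 min, ambient temperature.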
p53 reactivation = qHTS assay for re-activators of p53 using a Luc reporter; H1299 p53-A138V BP100-luciferase reporter, luminescence, 24 h; Potency, µM (titrated, usually from 92.2 µM), actives largely listed as activators; 320,000 tested, 0.063% active; AID 504706, 2011; also: nearly all actives have a fitted effect of over 45% in size
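H1299 (p53-null), stable ts p53-A138V + BP100-Luc; 1000 cells/well, Opti-MEM/10% FBS; cpd 4 pt, 1:5; 24 h, 37 deg C, 5% CO2; detection reagent 10 min RT; luminescence.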
CCT chaperon mod = High-Throughput Screening for Modulators of Cytosolic Chaperonin Activity; purified chaperonin ATPase assay, HTRF ADP detection, 30 min; activity change, % (concentration not given with the values), hits read low; 360,000 tested, 0.3% active; AID 651819, 2012; in the data active = activity change below about -30%
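TRiC (40 or 20 nM final, by batch activity) in 30 mM Tris pH 7.4, 100 mM KCl, 5 mM MgCl2, 1 mM DTT was treated with compound at 76 uM single dose, then 10 uM ATP, 30 min at 37 °C. ADP was read by HTRF Transcreener.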
MmCpn inh = Inhibitors of TCP-1 ring complex (TRiC) of Methanococcus maripaludis (MmCpn): qHTS. Chaperonin Mm-Cpn (Methanococcus maripaludis). purified Mm-Cpn ATPase, ADP Transcreener TR-FRET. Potency, µM (titrated, usually from 76.9 µM), hits mostly inhibitors. 330,000 tested, 0.031% active; also: nearly all actives have a fitted effect of over 80% in size
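Purified archaeal Mm-CPN (25nM final) preincubated 10 min at 37degC with compound, then 10uM ATP for 30 min at 37degC; ADP measured by HTRF Transcreener TR-FRET; buffer 30 mM TRIS pH 7.4, 100mM KCl, 5mM MgCl2, 1mM DTT.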
A number is an active result. A selection: hits, their analogues and other compounds. The true share with any hit is near 1.4%. Unless noted, calls follow the shape of the dose curve; as a rule, active = well fitted curve in the direction sought with a large enough effect; inconclusive = small, poorly fitted or top-dose-only effect, or another doubt; inactive = no such curve, though single readings can be large; an effect the other way counts as inactive or inconclusive.

Results for CCCNC(=O)COC(=O)/C=C/c1cccc2cccnc12 ?
12-LOX inh: inactive

What do the screens show for `O=c1cc(O)nc(-c2ccccc2)s1`?
12-LOX inh: inconclusive; PINK1 modulator: inactive; ASM inhibitor: inactive; p53 reactivation: inactive; CCT chaperon mod: inactive; MmCpn inh: inactive

Results for CN(C)/C=C/C(=O)c1ccc(Br)s1 ?
12-LOX inh: 40µM; PINK1 modulator: inactive; ASM inhibitor: inactive; p53 reactivation: inactive; CCT chaperon mod: inactive; MmCpn inh: inactive

Results for Cn1c(=O)cc(C(=O)NC2CCCc3c2[nH]c2c(Cl)cccc32)c2ccccc21 (centres undefined) ?
12-LOX inh: inactive

What do the screens show for `COc1ccc(Cl)cc1NC(=O)c1cccc([N+](=O)[O-])c1O`?
12-LOX inh: inconclusive; PINK1 modulator: 22µM; ASM inhibitor: inactive; CCT chaperon mod: inactive

Results for O=C1C(c2ccccc2)=S=C2C=Cc3ccccc3N12 ?
12-LOX inh: 22µM

What do the screens show for `CCOC(=O)[C@]12CCC=C1N(Cc1ccc3c(c1)OCO3)C(=O)[C@H](CC(=O)NCCc1ccccc1OC)C2`?
12-LOX inh: 40µM; PINK1 modulator: inactive; CCT chaperon mod: inactive

What do the screens show for `Cc1nc(CN2C(=O)COc3ccc(S(=O)(=O)NC4CCCCCCC4)cc32)no1`?
12-LOX inh: inactive

What do the screens show for `Cc1ccccc1CN1C(=O)C(C)S/C1=N/N=C/c1ccco1` (centres undefined)?
12-LOX inh: inconclusive; PINK1 modulator: inactive; ASM inhibitor: inactive; p53 reactivation: inactive; CCT chaperon mod: inactive; MmCpn inh: inactive

Results for COc1cccc(C2NC(=S)NC3=C2CCc2ccccc23)c1 (centres undefined) ?
12-LOX inh: inconclusive; PINK1 modulator: inactive; ASM inhibitor: inactive; p53 reactivation: inactive; CCT chaperon mod: inactive; MmCpn inh: inactive

How did CSc1nnc(N2C(=O)C(O)=C(C(=O)c3ccco3)C2c2ccccc2F)s1 (centres undefined) do in these assays?
12-LOX inh: inconclusive; PINK1 modulator: inactive; ASM inhibitor: inactive; p53 reactivation: inactive; CCT chaperon mod: inactive; MmCpn inh: inactive

Results for CC(=NNC(=S)Nc1cccc(Cl)c1)c1ccccn1 ?
12-LOX inh: inconclusive; PINK1 modulator: inactive; ASM inhibitor: inactive; CCT chaperon mod: inactive

What do the screens show for `Cc1ccc(SSc2cc(C)ccc2N)c(N)c1`?
12-LOX inh: 10µM; PINK1 modulator: inactive; ASM inhibitor: inactive; p53 reactivation: inconclusive; CCT chaperon mod: inactive; MmCpn inh: inactive

How did CCN(CC)c1ccc(NC(=S)NC(=O)c2cccs2)cc1 do in these assays?
12-LOX inh: 18µM; PINK1 modulator: inactive; ASM inhibitor: inactive; p53 reactivation: inactive; CCT chaperon mod: inactive; MmCpn inh: inactive

How did O=C1NN(c2ccc(F)cc2)C(=O)/C1=C\C=C\c1ccco1 do in these assays?
12-LOX inh: 45µM; PINK1 modulator: inactive; ASM inhibitor: inactive; p53 reactivation: inconclusive; CCT chaperon mod: inactive; MmCpn inh: inactive

What do the screens show for `CN(C)/C=C/C(=O)c1ccccc1`?
12-LOX inh: inactive; PINK1 modulator: inactive; ASM inhibitor: inactive; p53 reactivation: inactive; CCT chaperon mod: inactive; MmCpn inh: inactive

Results for COc1cccc(CC(=O)NC2CCCN(Cc3ccc(Cl)cc3)C2)c1 (centres undefined) ?
12-LOX inh: inconclusive; PINK1 modulator: inactive; ASM inhibitor: inactive; CCT chaperon mod: inactive; MmCpn inh: inactive

How did CSc1nsc(/C=C/Nc2ccc(O)cc2C)c1C#N do in these assays?
12-LOX inh: 35µM; PINK1 modulator: inactive; ASM inhibitor: inactive; p53 reactivation: inactive; CCT chaperon mod: inactive; MmCpn inh: inactive

Results for O=c1[nH]c(=O)c2[nH]c(=S)[nH]c2[nH]1 ?
12-LOX inh: 0.71µM; PINK1 modulator: inactive; ASM inhibitor: inactive; CCT chaperon mod: inactive

How did COc1ccc(-c2cc(=O)c3ccccc3o2)cc1 do in these assays?
12-LOX inh: inactive; PINK1 modulator: inactive; ASM inhibitor: inactive; p53 reactivation: inactive; CCT chaperon mod: -46; MmCpn inh: inactive

What do the screens show for `O=[N+]([O-])c1ccc(-c2cc(-c3cccnc3)nc3ccc4ccccc4c23)cc1`?
12-LOX inh: inactive

How did O=C(O)/C=C/C(=O)NCc1csc2ccccc12 do in these assays?
12-LOX inh: 25µM; PINK1 modulator: inactive; ASM inhibitor: inactive; p53 reactivation: inactive; CCT chaperon mod: inactive; MmCpn inh: inactive

Results for CCOc1ccccc1C(=O)N1CCC[C@H]1c1nc(-c2ccc(F)cc2)no1 ?
12-LOX inh: inactive

Results for Cc1cccc(N2CCN(CC(=O)NCC3CCCCC3)CC2)c1C ?
12-LOX inh: 0.891µM; PINK1 modulator: inactive; ASM inhibitor: inactive; p53 reactivation: inactive; CCT chaperon mod: inactive; MmCpn inh: inactive

Results for COc1cccc(-c2nn(-c3ccccc3)cc2C(=O)OCC(=O)Nc2ncc(Cl)cc2Cl)c1 ?
12-LOX inh: inactive; PINK1 modulator: inactive; p53 reactivation: inactive; CCT chaperon mod: inactive; MmCpn inh: inactive

Results for Cc1cnc(CNc2ccnc(-c3ccc(C(=O)N(C)C)cc3)n2)cn1 ?
12-LOX inh: 35.5µM; PINK1 modulator: inactive

Results for COc1ccc(C2=NN(c3nc(C)cs3)C(c3ccccc3)C2)cc1 (centres undefined) ?
12-LOX inh: inactive

How did CCC(NS(=O)(=O)c1cn(C)nc1C)c1ccccc1 (centres undefined) do in these assays?
12-LOX inh: inactive; PINK1 modulator: inactive; ASM inhibitor: inactive; p53 reactivation: inactive; CCT chaperon mod: -31; MmCpn inh: inactive

Results for CCOC(=O)c1cnn(-c2cc(C)nc3c(-c4ccc(F)cc4)c(CC)nn23)c1N ?
12-LOX inh: inactive

Results for CCCSc1nnc(N2C(=O)C(O)=C(C(=O)c3ccco3)C2c2ccccc2F)s1 (centres undefined) ?
12-LOX inh: 40µM; PINK1 modulator: inactive; ASM inhibitor: inactive; p53 reactivation: inactive; CCT chaperon mod: inactive; MmCpn inh: inactive

How did CC(C)c1ccc(C(=O)NN)cc1 do in these assays?
12-LOX inh: inactive
